Results on 40 compounds are retold here after PubChem BioAssay (Tox21).

Inconclusive results are not listed. Where a call stands in place of a potency, no number is given. The source made the active and inactive calls. Calls come from the whole dose curve; as a rule, active = well fitted cell-killing curve with a large enough effect in the repeat runs; inconclusive = weak or mixed curves, or effect the other way; inactive = flat fitted curve, though single readings scatter.
Potency is the fitted concentration of half-maximal effect.

A short description of the test: qHTS assay to identify small molecule antagonists of the estrogen receptor alpha (ER-alpha) signaling pathway using the BG1 cell line in the presence of 0.1 nM 17-beta-estradiol - cell viability counter screen (AID 1259241). Note: nearly all actives have a fitted effect of over 40% in size. The settings on record: VM7Luc4E2 (BG1) viability, CellTiter-Fluor protease, 22 h, 0.1 nM estradiol agonist added; series mostly up to 92.4 µM. The text has this: National Center for Advancing Translational Sciences [NCATS]
NIH Chemical Genomics Center [NCGC]
U.S. Environmental Protection Agency [EPA]
National Institutes of Environmental Health Sciences [NIEHS]
National Toxicology Program [NTP]
U.S. Food and Drug Administration [FDA]
Estrogen receptor (ER), a member of the nuclear hormone receptor plays an important role in development, metabolic homeostasis and reproduction. Two subtypes of ER, ER-alpha and ER-beta, have similar expression patterns with some uniqueness in both types. Endocrine disrupting chemicals (EDCs) and their interactions with steroid hormone receptors like ER causes disruption of normal endocrine function. Therefore, it is important to understand the effect of environmental chemicals in ER signaling pathway. For identifying ER antagonists, VM7Luc4E2 cell line was used to screen against Tox21 compound libraries.
VM7Luc4E2 cell line (provided by Denison MS, University of California) endogenously express full-length ER-alpha and is stably transfected with a plasmid containing four estrogen responsive elements (ERE) upstream of a luciferase reporter gene. The current screening for identification of ER-alpha inhibitors against Tox21 compound libraries used lower concentration (0.1 nM) of 17beta-Estradiol as a stimulator. The cytotoxicity of the Tox21 compound libraries against VM7Luc4E2 cell line was tested by measuring live-cell protease activity using CellTiter-Fluor assay in the same wells.
Tox21 Assay Protocol Summary:
VM7Luc4E2 cells were cultured in phenol red free assay medium containing 10% charcoal stripped FBS for 5 days prior to the assay. The cells were dispensed at 4,000 cells/well in 4 uL of assay medium into white wall/solid-bottom 1536-well plates (Corning Life Sciences, Corning, NY) using a Multidrop Combi (ThermoFisher Scientific, Waltham, MA) dispenser. After the assay plates were incubated at 37C and 5% CO2 for 24 hr, 23 nL of compounds dissolved in DMSO, positive controls or DMSO only was transferred to the assay plates by a Pintool station (Kalypsys, San Diego, CA). The transfer of compounds was followed by the addition of 1 uL of 0.1 nM (final concentration) agonist (17beta-Estradiol)/assay medium using a Flying Reagent Dispenser (FRD, Aurora Discovery, San Diego, CA). The plates were incubated at 37C and 5% CO2 for 22 hr. For cytotoxicity assay, 1 uL of CellTiter-Fluor reagent (Promega Corporation, Madison, WI) was added to each well using the FRD and after 30 min incubation at 37C and 5% CO2, The fluorescence intensity was measured using ViewLux plate reader (PerkinElmer, Shelton, CT).
For orientation: qHTS replaces the single test concentration by a dilution series.
As to `COc1ccccc1/C=C/C=O`, the Potency entry is “inactive”.
The same measure for `COc1cccc2c1C(=O)c1c(O)c3c(c(O)c1C2=O)C[C@@](O)(C(=O)CO)C[C@@H]3O[C@H]1C[C@H](N)[C@H](O)[C@H](C)O1`: 11.9 µM (active); for `CN(C)c1nc(N(C)C)nc(N(C)C)n1`: “inactive”.
For `CN(C)CCC=C1c2ccccc2CCc2ccccc21` the value was “inactive”; for `Nc1ncnc2nc[nH]c12`, “inactive”.
As for `NNc1ccc(C(=O)O)cc1`, the Potency entry was “inactive”.
The same measure for `COc1c(Cl)c(Cl)c(Cl)c(Cl)c1Cl`: “inactive”; for `Cc1c(OCC(F)(F)F)ccnc1CS(=O)c1nc2ccccc2[nH]1` (stereo not given): “inactive”.
On to `C[Si](C)(C)O[Si](C)(C)C`, for which the Potency result is “inactive”.
For `Cc1c(C(N)=O)cc([N+](=O)[O-])cc1[N+](=O)[O-]` the value was “inactive”; for `C=C(C)C(=O)OCCOC(=O)C(=C)C`, “inactive”; for `CC(C)=CCC/C(C)=C\CO`, “inactive”.
For `O=C(Nc1ccc(Cl)cc1)Nc1ccc(Cl)c(Cl)c1`, the Potency result is “inactive”.
For `Cc1cccc(C(=O)O)c1` the value was “inactive”; for `c1ccc2c(c1)c1cccc3ccc4cccc2c4c31`, “inactive”; for `c1ccc2cc(Nc3ccc(Nc4ccc5ccccc5c4)cc3)ccc2c1`, “inactive”.
`Cn1cnc([N+](=O)[O-])c1Sc1ncnc2nc[nH]c12`: the Potency entry was “inactive”.
As for `O=C(/C=C/C=C/c1ccc2c(c1)OCO2)N1CCCCC1`, the Potency entry is “inactive”.
In the case of `O=C(c1ccccc1)c1ccc(O)cc1O`, the Potency entry is “inactive”.
For `COC(=O)CCC(=O)OC` the value was “inactive”; for `O=C1c2cccc(O)c2C(=O)c2c(O)cccc21`, “inactive”; for `O=c1oc(=O)c2cc3c(=O)oc(=O)c3cc12`, “inactive”.
`Oc1ccc(O)cc1`: the Potency result is “inactive”.
On to `CCC(C)c1ccccc1O` (stereo not given), for which the Potency entry is “inactive”.
Take `C=C(C)C1CC=C(C)CC1` (stereo not given): the Potency result is “inactive”.
In the case of `OC[C@H]1O[C@@H]2O[C@H]3[C@H](O)[C@@H](O)[C@@H](O[C@H]4[C@H](O)[C@@H](O)[C@@H](O[C@H]5[C@H](O)[C@@H](O)[C@@H](O[C@H]6[C@H](O)[C@@H](O)[C@@H](O[C@H]7[C@H](O)[C@@H](O)[C@@H](O[C@H]8[C@H](O)[C@@H](O)[C@@H](O[C@H]1[C@H](O)[C@H]2O)O[C@@H]8CO)O[C@@H]7CO)O[C@@H]6CO)O[C@@H]5CO)O[C@@H]4CO)O[C@@H]3CO`, the Potency entry was “inactive”.
With `COC(=O)C1=C(C)NC(C)=C(C(=O)OCCN(C)Cc2ccccc2)C1c1cccc([N+](=O)[O-])c1` (stereo not given), the Potency was 54.2 µM (active).
For `CN1C(C(=O)Nc2ccccn2)=C(O)c2ccccc2S1(=O)=O` the value was “inactive”; for `Clc1nc(Cl)c(Cl)c(Cl)c1Cl`, “inactive”.
In the case of `CC(=O)O[C@]1(C(C)=O)CC[C@H]2[C@@H]3C=C(Cl)C4=CC(=O)[C@@H]5C[C@@H]5[C@]4(C)[C@H]3CC[C@@]21C`, the Potency result is “inactive”.
For `Cc1[nH]c(=O)c(C#N)cc1-c1ccncc1` the value was “inactive”; for `CC(C)CC(C)(O)C#CC(C)(O)CC(C)C` (stereo not given), “inactive”.
Regarding `O=P(O)(O)O`, the Potency result is “inactive”.
Consider `CN(C)C(=N)N=C(N)N`, for which the Potency result is “inactive”.
Consider `CCCCCCCCCCCO`, for which the Potency result was “inactive”.
As for `COC(C)COC(C)COC(C)CO` (stereo not given), the Potency result is “inactive”.
`CCOCCOCCO`: the Potency entry is “inactive”.
Regarding `CC(=O)CC/C=C(\C)CCC=C(C)C`, the Potency entry was “inactive”.
The same measure for `O=C(O)c1ccccc1Nc1cccc(C(F)(F)F)c1`: “inactive”; for `OC1CCCCCCCCCCC1`: “inactive”.
